{"source": "PubChem BioAssay AID1963321", "about": "(National Center for Advancing Translational Sciences (NCATS), 2024)", "note": "Inconclusive results are not listed. Where a call stands in place of a potency, no number is given. Activity calls are given as the source filed them. Calls come from the whole dose curve."}
{"target": "cAMP-dependent protein kinase catalytic subunit alpha (Homo sapiens) (UniProt P17612)", "assay": "Protein Kinase A (PKA-HiBiT) enzymatic inhibition screen - Functional assay", "settings": "luminescence; series mostly up to 57.5 µM", "source_text": "National Center for Advancing Translational Sciences (NCATS),\nNational Institute of Health (NIH), Maryland\nDiscovery and optimization of novel protein-binding ligands underlies many of the methods and applications of biology, drug discovery, clinical diagnostics, and environmental toxicology. Assays for detecting the interaction of, for example, a molecule with a macromolecular target also referred to here as the target of interest (TOI) is dependent on a compatible output technology. Depending on the nature and knowledge surrounding the TOI, whether a receptor, enzyme, regulatory subunit or scaffold, or a sequence-defined nucleic acid folded into a complex tertiary structure, assay strategies can vary widely.\nHere we exploit ligand-biased changes in the structural dynamics of the target protein to control reporter alpha complementation allowing a non-competitive, non-functional, non-separation measure of ligand-target interaction.\nUsing a chemical library of >1,200 compounds enriched for scaffolds known to be associated with the inhibition of firefly luciferase (FLuc) activity (PubChem AIDs 2309) we first illustrate and compare the Structural Dynamics Response (SDR) assay vs. the standard functional FLuc enzyme assay (2). Secondly, we show the specificity and sensitivity of the SDR for the Abelson tyrosine kinase (ABL1) compared to the serine/threonine protein kinase A, using an enriched chemical library of 128 compounds selected, in part, for activity annotated with ABL1 kinase activity using the Pharos database (3).\n(1) A. S. Dixon et al., NanoLuc Complementation Reporter Optimized for Accurate Measurement of Protein Interactions in Cells. ACS Chem Biol 11, 400-408 (2016).\nChemistry & Biology, 19, 1060 - 1072 (2012).\n(3) K. J. Kelleher et al., Pharos 2023: an integrated resource for the understudied human proteome. Nucleic Acids Res 51, D1405-D1416 (2023).\nPROTOCOL TABLE (as described by Inglese J, Shamu CE and Guy RK. 2007)\nSEQUENCE No. (e.g., 1, 2, 3, etc.); […] (e.g., C. elegans, Compounds, Incubation, Read, etc.); VALUE and DESCRIPTION.\n1. Reagent. Dispense 4 uL PKA-N-HiBiT enzyme per well at a final enzyme concentration of 10 nM in buffer with 87.5 uM ATP (functional assay) into columns 2-48 of four replicate Greiner 1536-well white,solid bottom high base, medium plates per assay. Dispense respective buffer without enzyme at 4 uL/well in column 1 of assay plates using BioRaptr 2.\n2. Compounds. Library compounds added at 23 nL/well by pin transfer. DMSO neutral control and H-89 positive control added at 25 nL/well, transfer by Mosquito dispenser.\n3. Incubation. Incubate enzyme and compounds at room temperature for 30 min, protect from light.\n4. Reagent. (Functional assay) Transfer 25 nL of kemptide peptide substrate to each well of four replicate kinase assay plates with Mosquito dispenser.\n5. Incubation. (Functional assay) Kinase Enzyme incubated with peptide substrate for 3 h at room temperature, protected from light.\n6. Reagent. (Functional assay) Add 4 uL/well of Kinase-Glo Plus reagent (Promega) to kinase activity assay plates.\n7. Detector. (Functional assay) Luminescence measured using CCD-based camera (ViewLux) with settings as follows: Exposure, 1 sec; Gain, High; Speed, Slow; Binning, 2X.\nInglese J, Shamu CE and Guy RK, Reporting data from high throughput screening of small molecule libraries, Nature Chemical Biology, 2007, 3(8): 438-441. doi.org/10.1038/nchembio0807-438."}
{"smiles": "C/C(O)=C(\\C#N)C(=O)Nc1cc(Br)ccc1Br", "Potency": "inactive"}
{"smiles": "Cc1[nH]nc2ccc(-c3cncc(OC[C@@H](N)Cc4c[nH]c5ccccc45)c3)cc12", "Potency": "2.01 µM (active)"}
{"smiles": "N#Cc1cn([C@@H]2O[C@H](CO)[C@H](O)[C@@H]2O)c2ncnc(N)c12", "Potency": "inactive"}
{"smiles": "O=C(NCCCNc1nc(Nc2ccc(N3CCOCC3)cc2)ncc1C1CC1)C1CCC1", "Potency": "inactive"}
{"smiles": "O=[N+]([O-])O[C@H]1CO[C@H]2[C@@H]1OC[C@H]2O[N+](=O)[O-]", "Potency": "inactive"}
{"smiles": "CCNC(=O)C[C@@H]1N=C(c2ccc(Cl)cc2)c2cc(OC)ccc2-n2c(C)nnc21", "Potency": "inactive"}
